From PubChem BioAssay (NCATS)
Inconclusive results are not listed. The source made the active and inactive calls. Calls follow the shape of the dose curve; as a rule, active = well fitted curve in the direction sought with a large enough effect; inconclusive = small, poorly fitted or top-dose-only effect, or another doubt; inactive = no such curve, though single readings can be large; an effect the other way counts as inactive or inconclusive.

Assays:
[1] = target: Rap guanine nucleotide exchange factor 3 (Homo sapiens) (UniProt O95398); assay: Confirmatory qHTS for agonist of cAMP-regulated guanine nucleotide exchange factor 3 (EPAC1) (AID 1645881);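 also: EPAC1 catalysed release of BODIPY-GDP from Rap1B seen as fluorescence loss; 100% = effect of cAMP agonist control; nearly all actives have a fitted effect of over 75% in size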
Chain of Rap guanine nucleotide exchange factor 3 (Homo sapiens) (O95398 whole entry, looked up): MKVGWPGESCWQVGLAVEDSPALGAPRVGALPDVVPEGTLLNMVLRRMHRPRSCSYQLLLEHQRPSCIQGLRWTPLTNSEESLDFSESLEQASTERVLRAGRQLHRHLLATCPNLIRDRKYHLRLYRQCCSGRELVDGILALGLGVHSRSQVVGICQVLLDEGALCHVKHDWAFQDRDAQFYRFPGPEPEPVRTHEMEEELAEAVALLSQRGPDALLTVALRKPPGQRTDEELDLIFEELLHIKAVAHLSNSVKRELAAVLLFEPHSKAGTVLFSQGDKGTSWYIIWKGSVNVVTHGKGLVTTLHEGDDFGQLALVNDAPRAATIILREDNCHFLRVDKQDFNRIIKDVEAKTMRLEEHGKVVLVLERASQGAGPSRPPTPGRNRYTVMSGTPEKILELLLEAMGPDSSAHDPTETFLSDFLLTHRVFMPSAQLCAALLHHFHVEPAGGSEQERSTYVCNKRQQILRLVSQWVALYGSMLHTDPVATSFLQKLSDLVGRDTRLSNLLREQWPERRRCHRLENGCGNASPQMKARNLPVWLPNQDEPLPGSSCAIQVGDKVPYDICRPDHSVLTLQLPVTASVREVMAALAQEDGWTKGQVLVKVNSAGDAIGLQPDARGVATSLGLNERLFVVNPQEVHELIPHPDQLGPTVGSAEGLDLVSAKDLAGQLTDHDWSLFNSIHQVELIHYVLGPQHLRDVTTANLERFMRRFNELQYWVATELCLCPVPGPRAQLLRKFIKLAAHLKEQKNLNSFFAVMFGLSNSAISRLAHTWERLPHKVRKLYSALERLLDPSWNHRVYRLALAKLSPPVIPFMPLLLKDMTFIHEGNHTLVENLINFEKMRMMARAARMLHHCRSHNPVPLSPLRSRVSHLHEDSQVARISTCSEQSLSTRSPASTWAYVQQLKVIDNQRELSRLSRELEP

[2] = target: Rap guanine nucleotide exchange factor 4 (Homo sapiens) (UniProt Q8WZA2); assay: Confirmatory qHTS for agonist of cAMP-regulated guanine nucleotide exchange factor 4 (EPAC2) (AID 1645884);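 also: nucleotide exchange releases bodipy-GDP from Rap1 and this lowers its fluorescence; % is scaled to controls: 0 for no effect and ±100 for the full control effect; nearly all actives have a fitted effect of over 65% in size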
Chain of Rap guanine nucleotide exchange factor 4 (Homo sapiens) (Q8WZA2 whole entry, looked up): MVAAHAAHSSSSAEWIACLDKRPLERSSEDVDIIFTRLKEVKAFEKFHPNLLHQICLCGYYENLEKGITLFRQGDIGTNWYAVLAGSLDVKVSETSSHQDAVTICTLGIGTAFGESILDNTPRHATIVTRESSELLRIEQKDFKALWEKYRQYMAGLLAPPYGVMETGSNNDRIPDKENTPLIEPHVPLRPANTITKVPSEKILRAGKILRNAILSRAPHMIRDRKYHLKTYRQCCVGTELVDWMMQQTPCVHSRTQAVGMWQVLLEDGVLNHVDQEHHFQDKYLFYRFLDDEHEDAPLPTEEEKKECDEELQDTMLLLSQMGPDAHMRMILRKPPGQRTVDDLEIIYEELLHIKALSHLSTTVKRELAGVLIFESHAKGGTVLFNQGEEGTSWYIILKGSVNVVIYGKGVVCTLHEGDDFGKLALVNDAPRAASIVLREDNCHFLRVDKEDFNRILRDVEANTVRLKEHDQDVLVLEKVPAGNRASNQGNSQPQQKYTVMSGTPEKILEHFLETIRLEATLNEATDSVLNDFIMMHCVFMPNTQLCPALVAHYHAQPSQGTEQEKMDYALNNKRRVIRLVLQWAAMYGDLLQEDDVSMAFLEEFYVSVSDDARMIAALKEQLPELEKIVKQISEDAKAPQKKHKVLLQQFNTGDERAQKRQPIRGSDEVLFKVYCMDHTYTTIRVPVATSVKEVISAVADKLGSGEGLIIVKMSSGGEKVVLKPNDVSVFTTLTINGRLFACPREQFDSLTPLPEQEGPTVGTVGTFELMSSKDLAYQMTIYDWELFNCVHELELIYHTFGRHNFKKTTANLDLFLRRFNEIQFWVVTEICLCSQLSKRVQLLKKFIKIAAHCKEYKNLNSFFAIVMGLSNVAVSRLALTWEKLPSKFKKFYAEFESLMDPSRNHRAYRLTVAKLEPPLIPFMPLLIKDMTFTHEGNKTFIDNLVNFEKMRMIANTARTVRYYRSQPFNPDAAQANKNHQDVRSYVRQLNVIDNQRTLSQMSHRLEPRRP

[3] = target: Rap guanine nucleotide exchange factor 4 (Homo sapiens) (UniProt Q8WZA2); assay: Confirmatory qHTS for antagonist of cAMP-regulated guanine nucleotide exchange factor 4 (EPAC2) (AID 1645885); also: nearly all actives have a fitted effect of over 25% in size; also: potency is read from the fitted curve at half-maximal effect; as to activity change, negative = inhibition: % is scaled to controls: 0 for no effect and ±100 for the full control effect
[4] = target: Rap guanine nucleotide exchange factor 3 (Homo sapiens) (UniProt O95398); assay: Counterscreen qHTS for antagonist of cAMP-regulated guanine nucleotide exchange factor 3 (EPAC1) (AID 1645888);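 also: fluorescence loss as bound BODIPY-GDP is released from Rap1B; % of control where 0% means no effect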
Method in brief: (§1)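 Measured: fluorescence of BODIPY-GDP bound to Rap1B, which falls as exchange proceeds. Conditions include 50 uM competing GDP, 5 and 30 min reads, and a later cAMP challenge for antagonist detection.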

[5] = target: Rap guanine nucleotide exchange factor 3 (Homo sapiens) (UniProt O95398); assay: Counterscreen qHTS for agonist of cAMP-regulated guanine nucleotide exchange factor 3 (EPAC1) (AID 1645889); also: nearly all actives have a fitted effect of over 40% in size; also: potency is read from the fitted curve at half-maximal effect; as to activation: % of control where 0% means no effect
Method in brief: as §1

COc1cc(/C=C2/SC(=O)NC2=O)ccc1OCc1ccccc1
inactive: Potency [1] | Potency [2] | Potency [3] | Potency [4] | Potency [5]

Oc1ccc2ccccc2c1C=Nc1ccc(Cl)cn1
inactive: Potency [1] | Potency [2] | Potency [3] | Potency [4] | Potency [5]

O=C(Nc1nc2ccccc2[nH]1)C1CCN(S(=O)(=O)c2cccs2)CC1
inactive: Potency [1] | Potency [2] | Potency [3] | Potency [4] | Potency [5]

CCCc1nc(SC2CCCC2)c2c(=O)n(C)c(=O)n(C)c2n1
inactive: Potency [1] | Potency [2] | Potency [3] | Potency [4] | Potency [5]

CCOc1ccc(-n2c(C)nc3cc(C(=O)NCc4ccc(C)cc4)ccc32)cc1
inactive: Potency [1] | Potency [2] | Potency [3] | Potency [4] | Potency [5]

CC(=O)Nc1ccc(NC(=O)CNC(=O)COc2ccccc2)cc1
inactive: Potency [1] | activation [2] 14.1% [at 17.1 µM, percent relative to cAMP agonist control] | Potency [3] | activity change, negative = inhibition [4] 1.2% [at 30.8 µM] | activation [5] -0.338% [at 30.8 µM]

O=S(=O)(NCCC1=CCCCC1)c1ccc(OC(F)(F)F)cc1
inactive: Potency [1] | activation [2] -1.46% [at 17.1 µM, percent relative to cAMP agonist control] | Potency [3] | activity change, negative = inhibition [4] -5.33% [at 30.8 µM] | activation [5] 3.2% [at 30.8 µM]

Cc1cc(C2(c3ccc(O)c(C)c3)C(=O)N(C)c3ccc(Br)cc32)ccc1O
inactive: Potency [1] | activation [2] 5.15% [at 17.1 µM, percent relative to cAMP agonist control] | Potency [3] | activity change, negative = inhibition [4] -4.41% [at 30.8 µM] | activation [5] 17.4% [at 30.8 µM]

CCCCCC(=O)Nc1cccc(C2=NOC3(C2)C[C@@H](C(N)=O)N(C(=O)CC(c2ccccc2)c2ccccc2)C3)c1 (stereo not given in full)
inactive: Potency [1] | activation [2] 9.87% [at 17.1 µM, percent relative to cAMP agonist control] | Potency [3] | activity change, negative = inhibition [4] -21.4% [at 30.8 µM] | activation [5] 34.5% [at 30.8 µM]

O=C(COC(=O)c1ccc2c(c1)C(=O)N(Cc1ccncc1)C2=O)Nc1ccccc1[N+](=O)[O-]
inactive: Potency [1] | Potency [2] | Potency [3] | Potency [4] | Potency [5]

COC(=O)c1ccc2nc(-c3ccco3)c(Cc3ccccc3)n2c1
inactive: Potency [1] | activation [2] 7.95% [at 17.1 µM, percent relative to cAMP agonist control] | Potency [3] | activity change, negative = inhibition [4] -11.9% [at 30.8 µM] | activation [5] 10% [at 30.8 µM]

Cc1oc2c(O)c(O)ccc2c(=O)c1-c1cnn(-c2ccccc2)c1
inactive: Potency [1] | activation [2] 2.28% [at 17.1 µM, percent relative to cAMP agonist control] | Potency [3] | activity change, negative = inhibition [4] -26.8% [at 30.8 µM] | activation [5] 28.8% [at 30.8 µM]

CN(c1ccccc1)c1ccc(/C=C(\CCC(=O)O)c2nc3ccccc3s2)cc1[N+](=O)[O-]
inactive: Potency [1] | Potency [2] | Potency [3] | Potency [4] | Potency [5]

O=C1C=C(NCc2ccccc2)c2ccccc2C1=O
active: Potency [3] 15.1 µM
inactive: Potency [1] | Potency [2] | Potency [4] | Potency [5]

CC1(C(=O)NS(=O)(=O)c2ccc(Cl)cc2)CCN1C(=O)C1(c2ccccc2)CCCC1 (stereo not given)
inactive: Potency [1] | Potency [2] | Potency [3] | Potency [4] | Potency [5]

O=C(NN1C(=O)/C(=C/C=C/c2ccco2)SC1=S)c1ccncc1
inactive: Potency [1] | Potency [2] | Potency [3] | Potency [4] | Potency [5]

COc1ccc(NC(=O)CSc2nc3sc4c(c3c(=O)n2-c2ccc(OC)cc2)CCN(C)C4)cc1
inactive: Potency [1] | activation [2] -8.15% [at 17.1 µM, percent relative to cAMP agonist control] | Potency [3] | activity change, negative = inhibition [4] -8.97% [at 30.8 µM] | activation [5] 31.5% [at 30.8 µM]

Cc1ccc(-c2nc3ccc(C)cn3c2Cc2ccccc2C(F)(F)F)cc1
inactive: Potency [1] | Potency [2] | Potency [3] | Potency [4] | Potency [5]

CC(C)CCNc1nc(-c2ccco2)c2c(c1C#N)CCCC2
inactive: Potency [1] | Potency [2] | Potency [3] | Potency [4] | Potency [5]

O=C(O)C(Cc1c[nH]c2ccccc12)NS(=O)(=O)c1cccc(Cl)c1Cl (stereo not given)
inactive: Potency [1] | Potency [2] | Potency [3] | Potency [4] | Potency [5]

COc1cc(O)c(C=NN2C(=O)CSC2=S)c(OC)c1
inactive: Potency [1] | Potency [2] | Potency [3] | Potency [4] | Potency [5]

COc1ccccc1C(=O)Nc1nnc(SCc2cc(=O)c3ccccc3[nH]2)s1
inactive: Potency [1] | Potency [2] | outcome [3] inactive [at 12.7 µM] | Potency [4] | Potency [5]

COc1ccccc1/C=C1\SC(=S)N(CCC(=O)Nc2ccc(C(=O)O)c(O)c2)C1=O
inactive: Potency [1] | activation [2] 4.12% [at 17.1 µM, percent relative to cAMP agonist control] | Potency [3] | activity change, negative = inhibition [4] -13.3% [at 30.8 µM] | activation [5] 10.4% [at 30.8 µM]

C[C@H]1CN([C@@H](C)CO)C(=O)CCCn2cc(nn2)CO[C@@H]1CN(C)S(=O)(=O)c1ccc(-n2cccn2)cc1
inactive: Potency [1] | Potency [2] | Potency [3] | Potency [4] | Potency [5]

O=C(NCC(c1ccco1)N1CCCCC1)c1cccc(NS(=O)(=O)c2ccc(Br)cc2)c1 (stereo not given)
inactive: Potency [1] | activation [2] -6.31% [at 17.1 µM, percent relative to cAMP agonist control] | Potency [3] | activity change, negative = inhibition [4] -11.8% [at 30.8 µM] | activation [5] 29.4% [at 30.8 µM]

Cc1cc2oc(=O)c(CC(=O)O)c(C)c2c2occ(-c3ccccc3)c12
inactive: Potency [1] | Potency [2] | Potency [3] | Potency [4] | Potency [5]

C[C@@H]1ON(C)[C@H]2C[C@H]3c4[nH]c5ccc(-c6ccc7c(c6)OCO7)cc5c4CCN3C(=O)[C@@H]12
inactive: Potency [1] | activation [2] 1.59% [at 17.1 µM, percent relative to cAMP agonist control] | Potency [3] | activity change, negative = inhibition [4] -7.04% [at 30.8 µM] | activation [5] 32% [at 30.8 µM]

Cc1ccc(OCC(=O)Nc2ccc(N3CCCC3)cc2)cc1C
inactive: Potency [1] | Potency [2] | Potency [3] | Potency [4] | Potency [5]

O=C(O)CCn1cc(/C=C\C(=O)c2ccc(Cl)cc2)c(-c2cccc(Br)c2)n1
inactive: Potency [1] | activation [2] 4.02% [at 17.1 µM, percent relative to cAMP agonist control] | Potency [3] | activity change, negative = inhibition [4] 0.257% [at 30.8 µM] | activation [5] 15.3% [at 30.8 µM]

Cc1ccc(NC2c3ncccc3C(=O)N2Cc2cccs2)cc1 (stereo not given)
inactive: Potency [1] | activation [2] -5.52% [at 17.1 µM, percent relative to cAMP agonist control] | Potency [3] | activity change, negative = inhibition [4] 8.01% [at 30.8 µM] | activation [5] 1.62% [at 30.8 µM]

N#C/C(=C\c1ccc(OCc2ccc(C(=O)O)cc2)cc1)C(=O)N1CCOCC1
active: Potency [3] 21.3 µM
inactive: Potency [1] | Potency [2] | Potency [4] | Potency [5]

O=C(N/N=C/c1ccccc1O)/C(=C/c1ccccc1)CCO
inactive: Potency [1] | Potency [2] | Potency [3] | Potency [4] | Potency [5]

O=C(Nc1ccc(NC(=O)c2ccco2)c(Cl)c1)c1ccc2c(c1)OCCO2
inactive: Potency [1] | Potency [2] | Potency [3] | Potency [4] | Potency [5]

Cc1cccc(C)c1-c1ccc(CN2C(CC(C)C)C(=O)N(Cc3cn(CCO)nn3)CCS2(=O)=O)cc1 (stereo not given)
inactive: Potency [1] | activation [2] -6.44% [at 17.1 µM, percent relative to cAMP agonist control] | Potency [3] | activity change, negative = inhibition [4] 9.55% [at 30.8 µM] | activation [5] 18.7% [at 30.8 µM]

Cn1c(COc2ccccc2C(C)(C)C)nc2ccccc21
inactive: Potency [1] | Potency [2] | Potency [3] | Potency [4]
active: Potency [5] 15.8 µM

COc1ccc(C2CC(=O)C3=C(C2)NC(C)=C(C#N)C3c2ccc(N(C)C)cc2)cc1 (stereo not given)
inactive: Potency [1] | activation [2] 6.82% [at 17.1 µM, percent relative to cAMP agonist control] | Potency [3] | activity change, negative = inhibition [4] 0.0712% [at 30.8 µM] | activation [5] 20% [at 30.8 µM]

CC(=O)Nc1ccc(S(=O)(=O)Nc2nc3ccccc3nc2-n2ccc(=NC(=O)c3ccccc3)cc2)cc1
inactive: Potency [1] | activation [2] -0.645% [at 17.1 µM, percent relative to cAMP agonist control] | Potency [3] | activity change, negative = inhibition [4] -23.7% [at 30.8 µM] | activation [5] 5.94% [at 30.8 µM]

CCCCNC(=O)CN1CCN(c2ncc(NC(=O)c3ccc(Cl)cc3)cc2C(=O)O)CC1
inactive: Potency [1] | Potency [2] | Potency [3] | Potency [4] | Potency [5]

CC1=NN(c2ccc(Br)cc2)C(=O)/C1=C/c1cccs1
inactive: Potency [1] | activation [2] 4.12% [at 17.1 µM, percent relative to cAMP agonist control] | Potency [3] | activity change, negative = inhibition [4] 29.1% [at 30.8 µM]
active: Potency [5] 14.1 µM

CC(=O)Nc1cccc(C(=O)/C=C/c2ccc(F)cc2)c1
inactive: Potency [1] | Potency [2] | Potency [3] | Potency [4] | Potency [5]

Cc1ccc2nc(-c3ccccc3)c(Cc3cccc(F)c3)n2c1
inactive: Potency [1] | Potency [2] | Potency [4] | Potency [5]
active: Potency [3] 0.426 µM

CCC(C)n1c(SCC(=O)Nc2ccc3[nH]c(=O)[nH]c3c2)nc2ccccc2c1=O (stereo not given)
inactive: Potency [1] | activation [2] 1.51% [at 17.1 µM, percent relative to cAMP agonist control] | Potency [3] | activity change, negative = inhibition [4] -15% [at 30.8 µM] | activation [5] 13.5% [at 30.8 µM]
